# Laboratory results reported in PubChem BioAssay AID651813 (National Center for Advancing Translational Sciences (NCATS), 2012).
# Screen size: about 2,100 compounds; about 1,100 (52%) were called active. Roughly 27% stayed inconclusive and do not appear here. The set was probably picked from earlier hits. The list shows a part of the results. Values without a mark were called inactive. Calls follow the shape of the dose curve; as a rule, active = well fitted inhibition curve with a large enough effect; inconclusive = small, poorly fitted or top-dose-only effect; inactive = no such curve, though single readings can be large or run the other way.
# Target: DNA dC->dU-editing enzyme APOBEC-3G (Homo sapiens) (UniProt Q9HC16)
# Test: qHTS for inhibitors of Vif-A3G interactions: Cherry picks counterscreen;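 also: hits raise yellow fluorescence by blocking Vif-driven A3G-eYFP degradation; nearly all actives have a fitted effect of over 70% in size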;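 as to max response: max response given as percent of control signal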
# Conditions: HeLa A3G-eYFP + Vif (tagged APOBEC3G with the HIV-1 protein that degrades it), eYFP fluorescence, 24 h
# Procedure, shortened: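 HeLa cells stably expressing A3G-eYFP and Vif were treated for 24 h at 37 deg C with compounds at several concentrations; yellow fluorescence (Ex 488 nm, Em 500-530 nm) read by Acumen Explorer, MG132 as positive control.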
# Potency is read from the fitted curve at half-maximal effect.
# Sequence of DNA dC->dU-editing enzyme APOBEC-3G (Homo sapiens) (Q9HC16 whole entry, looked up): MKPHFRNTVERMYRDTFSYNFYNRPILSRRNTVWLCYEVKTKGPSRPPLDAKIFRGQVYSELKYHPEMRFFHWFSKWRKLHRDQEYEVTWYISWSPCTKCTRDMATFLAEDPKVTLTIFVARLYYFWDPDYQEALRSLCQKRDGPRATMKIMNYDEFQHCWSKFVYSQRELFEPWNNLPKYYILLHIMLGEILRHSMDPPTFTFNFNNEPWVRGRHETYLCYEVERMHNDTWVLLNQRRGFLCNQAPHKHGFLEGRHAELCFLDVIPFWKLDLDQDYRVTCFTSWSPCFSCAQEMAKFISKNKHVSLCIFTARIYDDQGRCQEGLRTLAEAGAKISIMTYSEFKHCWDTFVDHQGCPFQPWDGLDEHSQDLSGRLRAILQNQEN
Structure (SMILES),Potency,max response [%]
N#Cc1cccc(NC(=O)CSc2ccc3c4c(cccc24)C(=O)c2ccccc2-3)c1,4.61 µM (active),–
C=C(C(=O)c1ccccc1)C(C(=C)C(=O)c1ccccc1)c1ccc(OC)cc1,9.94 µM (active),–
Cc1ccc(C(=O)Nc2sc(Cc3ccc4c(c3)OCO4)c(C)c2C(N)=O)cc1,18.4 µM (active),–
Cc1c(C(=O)OC2CCCCC2)[nH]c2c1C(=O)CC(c1ccccc1Cl)C2 (centres undefined),9.2 µM (active),–
N#Cc1cccn1-c1nccc(-c2cccs2)n1,8.86 µM (active),–
CC(C)Cn1c(N)c(C(=O)COC(=O)c2ccc([N+](=O)[O-])o2)c(=O)n(C)c1=O,–,8.96
CCc1nnc(NC(=O)CSc2nnc(-c3ccccc3O)n2-c2ccc(C)cc2C)s1,6.27 µM (active),–
N#C/C(=C\c1ccc(N2CCOCC2)o1)C(=O)NCCc1ccccc1,3.26 µM (active),–
O=C1CC(c2ccccc2F)c2cc3c(cc2N1)CCC3 (centres undefined),2.8 µM (active),–
N#Cc1c(C(F)(F)F)cc(-c2cccs2)nc1SCC(=O)Nc1ccc(Cl)cc1,10.3 µM (active),–
O=C(CSc1ccccc1)Nc1nc2ccccc2[nH]1,9.94 µM (active),–
COc1ccc2c(C)cc(SCC#N)nc2c1,18.4 µM (active),–
O=C1/C(=C/c2ccc(O)cc2)SC(=S)N1Cc1cccnc1,–,-0.458
CCOC(=O)c1c(C)[nH]c(C(=O)N/N=C/c2cccc(OC)c2)c1C,15.8 µM (active),–
CCCN1C(=O)/C(=C\C=C2\N(CC)c3ccccc3C2(C)C)SC1=S,2.06 µM (active),–
N#CC1=C(N)Oc2cc(N)ccc2C1c1cccc(Br)c1 (centres undefined),0.627 µM (active),–
COc1ccc(NC(=O)C2(C)Cc3c(-c4ccc5c(c4)OCO5)ccnc3O2)cn1 (centres undefined),7.04 µM (active),–
COc1ccc(N/C=C\C(=O)c2ccc(Br)cc2)cc1OC,18.4 µM (active),–
CC12CC3CC(C)(C1)CC(C(=O)NC(=S)N1CCOCC1)(C3)C2,–,-26.4
CC[n+]1c(/C=C/N(C)c2ccccc2)oc2ccc(F)cc21,14 µM (active),–
Cc1cccc(OCCOc2ccccc2C=C(C#N)C#N)c1,22.3 µM (active),–
CCc1cc(/C=C/c2ccnc3ccccc23)ccc1N(C)C,20.6 µM (active),–
CCNC(=S)N/N=C(\C)c1ccc(N2CCOCC2)cc1,–,-8.21
O=C(NCC1CCCO1)c1nn2c(C(F)(F)F)cc(-c3cc(Br)cs3)nc2c1Br (centres undefined),16.4 µM (active),–
Cc1[nH]c2ccccc2c1/C=C/c1cc[n+](C)cc1,0.994 µM (active),–

Structure (SMILES),Potency,max response [%]
COc1ccc(C)cc1Nc1c2c(nc3ccccc13)CCC2,0.886 µM (active),–
O=C(NCc1ccccc1Cl)c1cccc2c1C(=O)c1ccc(-c3ccc(OC(F)(F)F)cc3)cc1S2(=O)=O,18.4 µM (active),–
COc1cc(C(=O)N/N=C/C2CC=CCC2)cc(OC)c1OC (centres undefined),–,-11.5
CCN(CC)c1nc2ccccc2nc1C(C#N)C(=O)NCCc1ccccc1 (centres undefined),13 µM (active),–
CCOC(=O)c1c(-c2ccc(OC)cc2)csc1/N=C/C1C(=O)CCCC1=O,–,-18.7
COc1ccc2nc3ccccc3nc2c1NC(=O)c1ccc(Br)cc1,14.6 µM (active),–
CN(C)c1ccc(/C=C/c2cc(/C=C/c3ccc(N(C)C)cc3)c3ccccc3n2)cc1,3.66 µM (active),–
CCSc1nnc(-c2sc3nnc(-c4ccccc4)c(-c4ccccc4)c3c2N)o1,4.61 µM (active),–
CCOC(=O)c1[nH]c(C)c(C(=O)Nc2ccccc2F)c1C,3.53 µM (active),–
C=CCNc1nc(-c2ccccc2)c(C(=O)OCC)cc1C#N,7.04 µM (active),–
CNC(=S)N/N=C(\C)c1ccc(Cl)s1,–,0.869
COc1cc(C(=O)Nc2ccc3ccccc3c2)cc(OC)c1OC,1.58 µM (active),–
Cc1cccc(NC(=O)/C=C/c2ccc([N+](=O)[O-])s2)c1,14.6 µM (active),–
COc1cc(/C=C(\C#N)c2nc3ccccc3s2)ccc1OCC(=O)Nc1ccccc1,15.8 µM (active),–
COc1ccc(C2=NOC(C(=O)NCc3ccc(F)cc3)C2)cc1OC (centres undefined),1.12 µM (active),–
COc1ccc2c(c1)c1nc3ccccc3nc1n2Cc1ccc(OC)c(OC)c1,25.9 µM (active),–
CC(=O)c1cccc(-c2ccnc3c2CC(C(=O)NCc2ccc(F)c(F)c2)O3)c1 (centres undefined),2.8 µM (active),–
O=C(NCc1ccccc1)C1Cc2c(-c3cccc(F)c3)ccnc2O1 (centres undefined),1.4 µM (active),–
CN(C)c1ccc(C2C=C(c3ccc(Cl)cc3OC(F)F)Nc3ncnn32)cc1 (centres undefined),15.8 µM (active),–
CCN(CC)c1ccc(/C=N/N=C(N)N)c(O)c1,5.59 µM (active),–
CC[n+]1ccccc1/C=C/c1ccc(N(C)C)cc1,20.6 µM (active),–
O=C(c1ccccc1)C1C(=O)c2ccccc2C1=O,–,-3.97
COc1ccccc1N1C(=O)c2cccc3c(C(=O)O)ccc(c23)C1=O,–,6.39
Nc1nc(-c2cc(O)ccc2[N+](=O)[O-])cc(-c2ccccc2)c1[N+](=O)[O-],14 µM (active),–
C/C(=N\NC(=O)c1cc(C)nc2ccccc12)c1ccncc1,–,-20.6

Structure (SMILES),Potency,max response [%]
COc1ccc(COc2cc(-c3cccc(OC)c3)nc3ccc(NC(=O)C(C)C)cc23)cc1,4.98 µM (active),–
CCCCNc1c(-c2ccc(SC3CCCCC3)cc2)nc2cnccn12,2.23 µM (active),–
CCN(CC)c1ccc2c(c1)OC(N)=C(C#N)C2c1cccnc1 (centres undefined),15.8 µM (active),–
CC(=O)Nc1cccc(-c2ccnc3c2CC(C)(C(=O)NCc2ccccc2)O3)c1 (centres undefined),1.4 µM (active),–
CCN(CC)c1ccc2cc(-c3nnc(-c4cccc(Cl)c4)o3)c(=O)oc2c1,2.59 µM (active),–
CCC(=O)Nc1nc2ccc(NC(=O)c3cc(OC)c(OC)c(OC)c3)cc2s1,–,-0.685
CC(C)CC(=O)NC(=S)N(Cc1ccccc1)Cc1ccccc1,–,-12.5
COc1cc(C(=O)OCC(=O)Nc2ccc(N3CCOCC3)cc2)ccc1OCC(C)C,–,8.76
CCCN1CCc2c(sc(NC(=O)c3ccc(S(=O)(=O)N(C)c4ccccc4)cc3)c2C(N)=O)C1,14.6 µM (active),–
Cc1ccc(NC(=O)c2ccc(NCC3CCCO3)c([N+](=O)[O-])c2)cc1Cl (centres undefined),20.6 µM (active),–
COc1ccc2nccc(/C=C/c3ccc(N(C)C)cc3)c2c1,18.4 µM (active),–
COc1cc2c3nnc(-c4ccc(F)cc4)c-3cn(Cc3ccc(C)cc3)c2cc1OC,9.94 µM (active),–
Cc1ccc(S(=O)(=O)Nc2cc(Cl)c(O)c3ncccc23)cc1,–,10.1
Oc1sc(C=Nc2ccc(F)cc2)c2ccccc12,8.2 µM (active),–
Cn1nnnc1SCCNCc1cc(Br)ccc1OCc1ccccc1Cl,–,-13.4
CCCCCCNc1ccc(/C=C/c2ccnc3ccccc23)cc1,18.4 µM (active),–
Cc1cccc(C(=O)NC(=S)N2CCc3ccccc3C2)c1,–,-2.8
Clc1ccccc1C1CC(c2ccccc2)=Nc2ccccc2N1 (centres undefined),–,-7.91
COc1cc(C(=O)Nc2nnc(Cc3ccccc3)s2)cc(OC)c1OC,12.5 µM (active),–
CC(C)(C)c1ccc(C(=O)C[n+]2cccc3cc(Cl)ccc32)cc1,18.4 µM (active),–
CCn1c(SCC(=O)c2c[nH]c3ccccc23)nnc1-c1cccs1,18.4 µM (active),–
COc1cccc(-c2ccc3c(N)c(C(=O)c4ccc(Br)cc4)sc3n2)c1,20.6 µM (active),–
COc1ccc(C(=O)NC(=S)NCc2cccnc2)cc1Cl,–,-0.724
Cc1cc(C)n2nc(C(=O)N/N=C/c3c4ccccc4cc4ccccc34)nc2n1,15.8 µM (active),–
CSc1ccc(/C=N/NC(=O)c2ccccc2Cl)cc1,12.5 µM (active),–

Structure (SMILES),Potency,max response [%]
Nc1c(C(=O)Nc2ccc(S(=O)(=O)N3CCCC3)cc2)sc2nc3cc4c(cc3cc12)CCC4,10.3 µM (active),–
CC1Sc2ccc(C(=O)NCc3ccccn3)cc2NC1=O (centres undefined),–,3.16
O=C1Nc2ccc(Br)cc2C12NNc1ccccc1O2 (centres undefined),15.8 µM (active),–
COCCNC(=S)N/N=C(\C)c1ccc(OC(F)F)cc1,–,-0.557
Cc1ccc(Cl)cc1NC(=O)Nc1cn(CC(C)C)c(=O)c2ccccc12,–,10.5
O=C(N/N=C/c1ccco1)c1cc(-c2ccncc2)nc2ccccc12,11.2 µM (active),–
N#C/C(N=Nc1ccccc1O)=N\Nc1ccccc1O,16.4 µM (active),–
O=C(CN1c2ccccc2Sc2ccccc21)NNC(=O)Nc1cccc(Cl)c1,–,-25.9
NC(=O)c1ccccc1NC(=S)NC(=O)CCc1ccccc1,5.59 µM (active),–
C[n+]1cc(C(=O)N2CCCCC2)ccc1/C=C/c1c[nH]c2ccccc12,17.7 µM (active),–
O=C(O)c1cccc(-c2ccc(/C=N/Nc3ccc([N+](=O)[O-])cc3)o2)c1,14.6 µM (active),–
CCOc1ccccc1Nc1nnc(-c2cc3cc(OC)ccc3oc2=O)s1,5.17 µM (active),–
CC(C)COc1ccc(C(=O)N/C(=C/c2cccc([N+](=O)[O-])c2)C(=O)O)cc1,–,13.2
NNC(=O)c1cc2sccc2s1,–,2.94
Cc1cc(C(=O)N/N=C/c2ccc3c(c2)OCO3)c2ccccc2n1,7.9 µM (active),–
N#CCc1ccc(NC(=O)/C=C/c2ccc([N+](=O)[O-])o2)cc1,13 µM (active),–
Cc1noc(C)c1COc1cccc(C(=O)OCC(=O)N2CC(=O)Nc3ccccc32)c1,5.59 µM (active),–
N#C/C(=C\c1ccccc1[N+](=O)[O-])C(=O)NCc1ccccc1,–,2.31
c1ccc2c(-c3nc4ccccc4[nH]3)cccc2c1,11.2 µM (active),–
Cc1ccc(C(=O)c2cc([N+](=O)[O-])ccc2N2CCN(C)CC2)cc1,7.04 µM (active),–
O=[N+]([O-])c1ccc(N/N=C/C=C/c2ccco2)cc1,18.4 µM (active),–
C=CCSc1nc2sc3c(c2c(=O)n1CC)CCC3,–,-26.5
O=C(Nc1nnc(-c2ccc3c(c2)CCCC3)o1)c1c(F)cccc1F,–,11.9
COc1cccc(C(=O)N/N=C/C(Br)=C/c2ccccc2)c1,2.23 µM (active),–
